# TbPYK inhibitor: blocks Trypanosoma brucei pyruvate kinase; Potency, µM (titrated, usually from 76.8 µM), for the others: top-dose activity, negative = inhibition, usual class: inhibitors; hit rate 0.12% among 410,000; TbPYK enzyme, Kinase-Glo Plus ATP luminescence, 45 min; further: nearly all actives have a fitted effect of over 50% in size
#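 Luminescence from Kinase-Glo Plus, added after a 45-minute room-temperature reaction, served as the end-point read-out. The enzyme and substrate were preincubated with compound before ADP (130 uM final) initiated turnover. Concentration-effect curves came from normalized qHTS data.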
# Giardia FBPA inh: inhibitors of Giardia lamblia fructose-1,6-bisphosphate aldolase; A8B2U2; purified Giardia FBPA; Potency, µM (doses to about 59.6 µM), for inactives: at the highest dose activity, negative = inhibition, most hits filed as inhibitors; hit rate 0.71% among 290,000; AID 2451; further: nearly all actives have a fitted effect of over 55% in size
# Target sequence (A8B2U2 whole entry, looked up): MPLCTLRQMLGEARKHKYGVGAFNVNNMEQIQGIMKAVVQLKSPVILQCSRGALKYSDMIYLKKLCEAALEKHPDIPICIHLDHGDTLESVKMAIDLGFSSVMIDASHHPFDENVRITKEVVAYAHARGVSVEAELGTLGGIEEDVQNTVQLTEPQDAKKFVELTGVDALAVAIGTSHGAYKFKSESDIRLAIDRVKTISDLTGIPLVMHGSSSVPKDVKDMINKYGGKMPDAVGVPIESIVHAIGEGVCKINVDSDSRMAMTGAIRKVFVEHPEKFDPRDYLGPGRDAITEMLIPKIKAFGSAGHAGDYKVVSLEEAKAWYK
#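 40 nM FBPA preincubated 10 min at RT with compound (up to 57.5 uM final), then substrate plus GAPDH/TPI/NAD/arsenate coupling and diaphorase/resazurin added. Fluorescence read after 20 min at RT, 525/598 nm.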
# Sm TGR block: inhibitors of Schistosoma mansoni thioredoxin glutathione reductase; Potency, µM (top dose mostly 114 µM), for the others: top-dose activity change, negative = inhibition, most hits filed as inhibitors; AID 485364; hit rate 3% among 360,000; purified TGR, DTNB reduction, TNB absorbance 405 nm; Q962Y6; further: nearly all actives have a fitted effect of over 60% in size
#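 First, TGR (20 nM dispensed) and NADPH were mixed with compound. Second, a 15 min room-temperature incubation followed. Third, further NADPH and then DTNB were added to start the reaction. Finally, TNB absorbance was monitored kinetically.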
# LmPK inh: blocks Leishmania mexicana pyruvate kinase activity; Q27686; purified LmPK, Kinase-Glo ATP luminescence, 1 h; Potency, µM (doses to about 57.5 µM), for inactives: at the top dose activity change, negative = inhibition, usual class: inhibitors; AID 1721; hit rate 0.37% among 290,000
#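 In 50 mM imidazole pH 7.2 with 7 mM MgCl2, LmPK (0.1 nM) turned over PEP (0.5 mM) and ADP (0.1 mM) for 1 h at room temperature. Luciferase read-out of ATP.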
# RE007 growth inh: less growth of the S. pombe RE007 Vpr strain; S. pombe RE007 Vpr strain, BacTiter-Glo ATP luminescence, 24 h; AID 651644; hit rate 0.21% among 360,000; Potency, µM (top dose mostly 92.2 µM), without a hit: top-dose activity change, negative = less growth, most hits filed as inhibitors; active means well fitted falling curve with a large enough effect; inconclusive means small, poorly fitted or top-dose-only effect; inactive means no such curve, though single readings can be large or run the other way; further: nearly all actives have a fitted effect of over 50% in size
#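 Fission yeast RE007 carrying one integrated HIV-1 vpr copy, seeded at OD 0.01 in PMG+AL medium with 23 nL pinned compound. Grown 24 h at 30 degrees; viability read by BacTiter-Glo luminescence after 5 min.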
# Numbers without * were called inactive; ? = inconclusive; nt = not tested or not shown; [ ] = another dose, or the depositor's remark. The list is not random: actives were taken first. Their share in the collection is about 3.3%. Unless noted, the call rests on the fitted dose curve; in most records, active means well fitted curve in the direction sought with a large enough effect; inconclusive means small, poorly fitted or top-dose-only effect, or another doubt; inactive means no such curve, though single readings can be large; an effect the other way counts as inactive or inconclusive. On the % scale 0 is the no-effect control and ±100 the full control effect; potency means the concentration at half of the fitted maximal effect.
SMILES,TbPYK inhibitor,Giardia FBPA inh,Sm TGR block,LmPK inh,RE007 growth inh
Cc1cccc(OCC(=O)Nc2nnc(-c3ccco3)s2)c1,-8%,0%,14µM*,-1%,-14%
NS(=O)(=O)c1ccc(-c2ccc(C=C3C(=O)NC(=O)NC3=O)o2)cc1,10µM*,-5%,?,-14%,12%
COc1ccc(C2C=C(C)Nc3ncnn32)cc1 (configuration not stated),-4%,nt,nt,nt,-5%
O=C(Oc1c(Cl)cc(Cl)c2cccnc12)c1cccc([N+](=O)[O-])c1,8%,14%,?,-3%,8.9µM*
COc1ccc2cc(C(=O)NCc3ccco3)c(=O)oc2c1,-4%,4%,-29%,-4%,-4%
S=C(NCc1cccnc1)Nc1cc(Cl)cc(Cl)c1,0%,2%,28µM*,2%,7%
O=C(Nc1ccc(O)cc1)c1c(O)c2c([nH]c1=O)CCCC2,0%,0%,-1%,7%,-11%
OC(COCc1cccs1)CN1CCCCCC1 (configuration not stated),-13%,-2%,-31%,11%,-6%
c1ccc(-c2nc(NCCCn3ccnc3)c3ccccc3n2)cc1,0%,5%,13%,-1%,-24%
CCOC(=O)N1CCN(c2cc(N(C)CCO)c([N+](=O)[O-])c3nonc23)CC1,3%,-17%,35µM*,2%,-5%
O=C1CCCC2=C1C(c1cccc(O)c1)c1c(ccc3ncccc13)N2 (configuration not stated),-4%,-7%,32µM*,2%,-15%
COc1ccc(CN2CCNC(=O)C2CC(=O)N(C)Cc2ccon2)cc1OC (configuration not stated),0%,-21%,?,3%,-6%
Cc1ccc(/C=C(\NC(=O)c2ccccc2)C(=O)NCCN2CCOCC2)o1,0%,-3%,15%,0%,0%
Cc1ccc(Cn2ccc(=O)c(OCc3ccccc3)c2C)cc1,4%,10%,-16%,7%,2%
CC(C)=NNc1nc2c(c(=O)n(C)c(=O)n2C)n1C,-13%,?,-1%,-6%,6%
COc1ccc(C(=O)Oc2cc(C)c(CN3CCOCC3)cc2C)cc1OC,-1%,4%,40µM*,14%,4%
CCn1c(O)c(/C=N/N=C2CCCCC2)c2cc(C3=NNC(=O)CC3)ccc21,-9%,-29%,40µM*,-3%,-10%
Cc1ccc(CNC(=O)CCS(=O)(=O)c2ccc(Br)s2)o1,-30%,1%,10µM*,3%,-30%
COC(=O)c1ccccc1NC(=O)c1noc2c1CCCC2,2%,-1%,-1%,-1%,?
CCOC(=O)N1CCN(C(=O)CCS(=O)(=O)c2ccc3c(c2)CC(C)N3C(=O)CC)CC1 (configuration not stated),11%,nt,22µM*,6%,0%
O=C(COc1ccccc1)Nc1c(C(=O)N2CCN(c3ccc(F)cc3)CC2)oc2ccccc12,3%,nt,5%,nt,nt
COc1ccc(NC(=O)c2cc([N+](=O)[O-])ccc2O)cc1,?,-22%,0%,13µM*,6.3µM*
Cc1c(Cl)cccc1-n1c(CCC(=O)O)ccc1-c1cccs1,-8%,nt,40µM*,nt,nt
N/C(=N\OC(=O)c1cc(Cl)ccc1Cl)c1cccnc1,0%,6%,2%,0%,-5%
CCN1/C(=C2/SC(=S)N(C)C2=O)C=Cc2cc(C)ccc21,-4%,nt,nt,nt,3%
SMILES,TbPYK inhibitor,Giardia FBPA inh,Sm TGR block,LmPK inh,RE007 growth inh
COCc1cc(CN2CCN(C)CC2)c(O)c2ncccc12,9%,?,14µM*,9%,15%
O=C(O)/C=C/C(=O)Nc1ccc(Oc2ncnc3cc(Cl)ccc23)nc1,3%,5%,8.9µM*,8%,32µM*
Cc1cc(=O)oc(C)c1C(=O)NCCCN1CCN(c2ccccc2F)CC1,6%,0%,35µM*,2%,-21%
Cc1ccc(-n2nnnc2Sc2ccc(S(=O)(=O)NCCN(C)C)cc2[N+](=O)[O-])cc1,-18%,0%,25µM*,3%,nt
Cn1nnnc1Sc1ncnc2scc(-c3ccc(C(F)(F)F)cc3)c12,-9%,nt,-31%,nt,nt
Cc1cc(C)c(S(=O)(=O)CCC(C)C)c(=O)[nH]1,2%,6%,2%,2%,-5%
Cc1ccccc1-n1nc2c(c1NC(=O)c1ccc(Br)o1)CSC2,-19%,5%,32µM*,1%,1%
Cc1cccc(-n2c(-c3csc(C)c3C)n[nH]c2=S)c1,?,1%,1%,11µM*,nt
CCOC(=O)N1CCN(C(=O)COC(=O)CN(C)S(=O)(=O)c2ccc(NC(C)=O)cc2)CC1,-8%,nt,-35%,-10%,14%
COCCn1c(CCC(=O)O)ccc1-c1cccs1,1%,9%,14µM*,-2%,10%
Cc1cccc(N(Cc2cc(=O)[nH]c3ccccc23)C(=O)CCl)c1,3%,0%,?,-14%,-20%
NNc1ccc2nncn2n1,0%,?,35µM*,6%,0%
c1ccc2c(c1)ncc1cccn12,-4%,-4%,10%[11.4 µM],4%,13%
O=C(NNc1ccccc1[N+](=O)[O-])Nc1ccc(Cl)c(Cl)c1,2%,-25%,-7%,-1%,11%
CCCCn1c(CCC(=O)O)ccc1-c1cccs1,-9%,16%,8.9µM*,10%,1%
CSC(SC)=C(C#N)C(=O)c1ccccc1,1%,3%,11µM*,-1%,16%
COc1cccc(-c2nc(-c3ccc4c(c3)-c3ccccc3S4(=O)=O)c(-c3ccccc3)[nH]2)c1OC,-1%,1%,?,-5%,-1%
CS(=O)(=O)N(CC(=O)NCc1ccco1)c1cc(C(F)(F)F)ccc1Cl,0%,2%,-27%,1%,0%
CCCS(=O)(=O)c1nc(S(=O)(=O)c2ccc(C)cc2)c(NCc2ccccn2)s1,-15%,5%,7.9µM*,2%,3%
CCOc1ccc(C(=O)N/N=C/c2ccc(SC)cc2)cc1,7%,2%,5%,2%,nt
Nc1cc(N)nc(SCC(=O)NCc2ccco2)n1,6%,-1%,-4%,5%,-16%
NC(=O)C1(N2CCCCC2)CCN(C(=S)Nc2ccccc2)CC1,0%,2%,-14%,-6%,-18%

# From PubChem
